Laboratory results taken from PubChem BioAssay AID493036 (Sanford-Burnham Center for Chemical Genomics, 2011).
About 560 (0.17%) of roughly 330,000 compounds were called active.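 How the source made its calls: active means activation at or above 40% of the spot to cytoplasm intensity ratio, with at least 20 cells analyzed; inconclusive means wells under 20 cells, flagged as cytotoxic or low count; inactive means the rest.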 The entries come from a sample that favours actives as a whole.

Columns and labels:
[1] = NTR1-driven beta-arrestin-GFP spot formation – imaging, U2OS cells, high content, primary screen (AID 493036); conditions: agonist mode, measured here: cell count, cytotoxicity flag, at 20 µM;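 on activation: 0% = DMSO without peptide and 100% = 100 nM NTR1 peptide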
[2] = target: Neurotensin receptor type 1 (Homo sapiens) (UniProt P30989); experiment: as above; conditions: agonist mode, at 20 µM, stronger effect = higher value
Sequence of Neurotensin receptor type 1 (Homo sapiens) (P30989 whole entry, looked up): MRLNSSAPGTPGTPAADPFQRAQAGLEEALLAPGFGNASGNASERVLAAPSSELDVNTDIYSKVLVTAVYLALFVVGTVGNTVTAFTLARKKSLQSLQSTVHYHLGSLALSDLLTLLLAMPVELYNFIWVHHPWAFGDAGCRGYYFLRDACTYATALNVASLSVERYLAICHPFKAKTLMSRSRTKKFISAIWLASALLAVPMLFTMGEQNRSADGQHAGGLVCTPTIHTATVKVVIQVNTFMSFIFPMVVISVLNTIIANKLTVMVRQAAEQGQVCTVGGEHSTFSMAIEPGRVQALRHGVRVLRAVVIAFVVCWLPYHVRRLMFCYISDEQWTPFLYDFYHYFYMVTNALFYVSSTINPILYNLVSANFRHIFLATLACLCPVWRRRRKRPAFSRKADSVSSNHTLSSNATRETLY

Row | SMILES | cell count [1] | activation [2]
1 | COc1ccc(CC(NC(C)=O)C(=O)N2CCN(C(=O)Nc3cccc(Cl)c3)CC2)cc1OC (centres undefined) | 63 cells | -0.5% (inactive)
2 | Cc1ccc(S(=O)(=O)N2CCOCC2)cc1NC(=O)COC(=O)c1cnccn1 | 51 cells | -0.4% (inactive)
3 | COc1cc(OC)cc(C(=O)NNC(=O)CCOc2ccccc2OC)c1 | 73 cells | -0.7% (inactive)
4 | CCCCNc1c(-c2ccc(OC)c(Sc3ccc(OC)cc3)c2)nc2ccc(Cl)cn12 | 52 cells | 3.2% (inactive)
5 | O=C(Nc1ccc2c(c1)CCC2)c1ccc(Br)s1 | 65 cells | 4.4% (inactive)
6 | COc1ccccc1-n1c(SCC(=O)Nc2cccc(C(=O)O)c2)nnc1-c1ccccc1O | 50 cells | -0.1% (inactive)
7 | CCOC(=O)/C(C#N)=C/c1ccc(OCC(=O)Nc2ccccc2)c(OC)c1 | 80 cells | -4.5% (inactive)
8 | CCCS(=O)(=O)N1CCC(C(=O)NCCc2ccc(OC)c(OC)c2)CC1 | 46 cells | -0.4% (inactive)
9 | CC(C)(C)OC(=O)N1CCC(NC(=O)c2[nH]cnc2C(=O)N[C@@H](Cc2ccccc2)C(=O)OCc2ccccc2)CC1 | 74 cells | 47.8% (active)
10 | FC(F)(F)Oc1ccc(-c2cn3cccnc3n2)cc1 | 36 cells | 3.1% (inactive)
11 | CN(C(=O)c1cccc(NC(=O)C2CCN(C(=O)OC(C)(C)C)CC2)c1)C1CCC1 | 52 cells | -0.7% (inactive)
12 | Cc1cccc(-n2c(=O)c3c(C)c(C)sc3n(CC(N)=O)c2=O)c1 | 70 cells | 0.5% (inactive)
13 | CN(C)CCNC(=O)C(C(=O)c1ccccc1)n1ccccc1=O (centres undefined) | 94 cells | -1.5% (inactive)
14 | CC(C)Oc1c(Br)cc(Br)cc1/C=N/NC(N)=S | 60 cells | 66.8% (active)
15 | Oc1ccc(-c2nnc(Nc3ccccc3)c3ccccc23)cc1 | 62 cells | -0.2% (inactive)
16 | Cc1cccc(-c2nc(Nc3ccc(O)cc3)c3ccccc3n2)c1 | 84 cells | 60.9% (active)
17 | CCc1ccccc1NC(=O)/C(=C/c1ccccc1)c1ccccc1 | 63 cells | 6.1% (inactive)
18 | COc1ccc(C)cc1NC(=O)C(Sc1ccccc1)c1ccccc1 (centres undefined) | 44 cells | 1.2% (inactive)
19 | O=C(/C(=C/c1cccc(Cl)c1)c1nc2ccccc2[nH]1)c1ccccc1 | 59 cells | 40.5% (active)
20 | CSc1ccc(C#N)cc1NC(=O)c1ccc(Cl)cc1 | 46 cells | 0.4% (inactive)
21 | CC(=O)Nc1cccc(OCC(=O)/C=C2\N(C)c3ccccc3C2(C)C)c1 | 29 cells | 0.8% (inactive)

Row | SMILES | cell count [1] | activation [2]
22 | CC1(C(=O)N/N=C/c2cc3c(cc2Br)OCO3)CC1(Br)Br (centres undefined) | 71 cells | 5.3% (inactive)
23 | Cc1ccc(NC(=O)COc2coc(CN3CCc4ccccc4C3)cc2=O)cc1Cl | 63 cells | 40.7% (active)
24 | Nc1nc(Nc2ccccc2F)nc(NC2CCCCC2)c1[N+](=O)[O-] | 83 cells | 43.1% (active)
25 | CCOC(=O)c1cnc(SCC(=O)Nc2ccccc2C(=O)OC)nc1N | 88 cells | -1.8% (inactive)
26 | N#Cc1ncc(C(F)(F)F)cc1Oc1cccnc1 | 41 cells | -0.5% (inactive)
27 | Cn1c(C(=O)O)ccc1S(=O)(=O)N(Cc1ccccc1)Cc1ccccc1 | 65 cells | 0.5% (inactive)
28 | COc1cc(/C=C2/C(=O)ON=C2C)ccc1OCc1cccc(F)c1 | 41 cells | 5.9% (inactive)
29 | Cc1nnc(-c2ccc(Oc3ccc(C)c(C)c3)c([N+](=O)[O-])c2)o1 | 52 cells | -0.2% (inactive)
30 | Cc1cc(Cl)ccc1OCc1nc(-c2ccncc2)no1 | 20 cells | 1.2% (inactive)
31 | O=C(NCc1ccco1)c1cnn2c(C(F)(F)F)cc(-c3ccco3)nc12 | 40 cells | 8.2% (inactive)
32 | CCCCNc1c(-c2cccc(Sc3ccc(OC)cc3)c2)nc2ccccn12 | 60 cells | 42.5% (active)
33 | CC(C)C(C)(C#N)NC(=O)CSc1nc2scc(-c3ccccc3)c2c(=O)[nH]1 (centres undefined) | 65 cells | 6.5% (inactive)
34 | Nc1nc(NCC2CCCO2)nc(Nc2ccccc2F)c1[N+](=O)[O-] (centres undefined) | 40 cells | 0.5% (inactive)
35 | CC1=CC=CN2C1=NC(=O)CC2(C)C(=O)N(CC(=O)NC1CCCC1)c1ccccc1C (centres undefined) | 39 cells | 1% (inactive)
36 | Cc1ccccc1C(=O)N1CCC(C(=O)Oc2ccc(C#N)cc2)CC1 | 77 cells | 0.9% (inactive)
37 | O=C(N[C@@H](Cc1ccccc1)C(=O)OCc1ccccc1)c1nc[nH]c1C(=O)NC1CCNCC1 | 66 cells | 4% (inactive)
38 | Cn1c(-c2ccc(C(=O)c3ccccc3)s2)nc2ccccc21 | 111 cells | -1.6% (inactive)
39 | COC(=O)C1=C(NC(=O)C(C)(C)C)CCS1 | 55 cells | -0.2% (inactive)
40 | CN1/C(=C\C=C2\N=C(c3ccc(F)cc3)OC2=O)C(C)(C)c2ccccc21 | 59 cells | -1% (inactive)
41 | O=C(O)c1cccc(N=NN2CCCCCC2)c1 | 47 cells | 0.2% (inactive)
42 | COc1cccc(/C=N/Nc2cc(C)nc(-c3ccccc3O)n2)c1O | 51 cells | 46.3% (active)

Row | SMILES | cell count [1] | activation [2]
43 | COC(=O)c1ccc(COC(=O)CNC(=O)c2cccc(OC)c2)o1 | 57 cells | -0.3% (inactive)
44 | CC1(C)CC(=O)C=C(N2CCOCC2)C1 | 46 cells | 0.2% (inactive)
45 | COCC(C)OC(=O)c1c(N)n(CCCN2CCOCC2)c2nc3ccccc3nc12 (centres undefined) | 68 cells | -1% (inactive)
46 | CC1(C)Cc2ccccc2-c2nc(CN3CCOCC3)[nH]c(=O)c21 | 89 cells | -0.1% (inactive)
47 | CCOC(=O)c1cccc(NS(=O)(=O)c2c(C(=O)N3CCCCCC3)c(C)n(C)c2C)c1 | 47 cells | 1.2% (inactive)
48 | Cc1ccc(Nc2nc(-c3ccc(O)cc3O)cs2)nc1 | 37 cells | 18.9% (inactive)
49 | CCOC(=O)/C(=N\Nc1ccccc1[N+](=O)[O-])c1csc(Nc2ccccc2)n1 | 59 cells | 12.7% (inactive)
50 | CCCCOc1ccc(N(CC(=O)NC(C)C)C(=O)CCC(=O)Nc2ccccn2)cc1 | 43 cells | -1.4% (inactive)
51 | CCO[C@H]1OC(C(=O)NCc2ccccc2)=C[C@@H](c2coc3ccccc3c2=O)[C@@H]1CCCO | 79 cells | 0.3% (inactive)
52 | Fc1ccccc1/C=C1\CCCC2=C1Nc1ncnn1C2c1ccccc1F (centres undefined) | 72 cells | 58.7% (active)
53 | CC(C)C(=O)Nc1ccc2c3c(cccc13)CC2 | 56 cells | 0.6% (inactive)
54 | CCN(CC(=O)Nc1ccc(OC)cc1)C(=O)c1ccc(=O)n(Cc2ccccc2)n1 | 54 cells | -0.5% (inactive)
55 | O=c1oc2ccccc2cc1-c1cn(-c2ccccc2)c(=S)[nH]1 | 47 cells | 6.1% (inactive)
56 | Cc1cc2c(cc1C)N(C(=O)CN1C(=O)c3ccccc3C1=O)C(C)(C)c1ssc(=S)c1-2 | 52 cells | 23.8% (inactive)
57 | CC1=C(C(N)=O)C(c2ccc(Br)cc2)n2ncnc2N1 (centres undefined) | 82 cells | -1.6% (inactive)
58 | CCOc1ccccc1NC(=O)NC1CCCCCCC1 | 52 cells | -0.7% (inactive)
59 | CC(C)Nc1nnc(SCC(=O)/C=C2\N(C)c3ccccc3C2(C)C)s1 | 54 cells | 0% (inactive)
60 | CCOC(=O)c1c(CN2CCOCC2)n(-c2ccccc2)c2ccc(O)cc12 | 70 cells | 2.7% (inactive)
61 | Cc1ccc(N2C(=O)C(NC(=O)c3c(F)cccc3F)(C(F)(F)F)C3=C2CC(C)(C)CC3=O)cc1 (centres undefined) | 69 cells | 4% (inactive)
62 | O=C(N/N=C/c1c(Cl)[nH]c2ccccc12)c1sc2ccccc2c1Cl | 73 cells | 41.9% (active)
63 | COc1cc(/C=C2/C(=O)ON=C2C)ccc1OCc1ccccc1F | 36 cells | 73.4% (active)

Row | SMILES | cell count [1] | activation [2]
64 | Cc1ccc(S(=O)(=O)N2CCOCC2)cc1C(=O)OC1CCCCC1=O (centres undefined) | 30 cells | 0.7% (inactive)
65 | Cc1ccc(C(=O)N/N=C\c2cc(Br)c(Br)o2)cn1 | 42 cells | 3.4% (inactive)
66 | CSc1ccc(CNCCN2CCOCC2)cc1 | 55 cells | -2.1% (inactive)
67 | FC(F)(F)c1cccc(-c2nc(COc3ccc(Cl)cc3Cl)no2)c1 | 40 cells | -2% (inactive)
68 | CC(=O)N[C@H]1[C@H]([C@H](O)[C@H](O)CO)OC(C(=O)O)=C[C@@H]1O | 69 cells | 1.8% (inactive)
69 | CCn1cc(/C=C(\NC(=O)c2ccc(C)cc2)C(=O)NCCN2CCOCC2)c2ccccc21 | 75 cells | 1.6% (inactive)
70 | CC(=O)c1ccc(N2Cc3ccccc3C2)cc1 | 66 cells | 0.5% (inactive)
71 | CC(C)(C)Nc1c(-c2cccs2)nc2ccccn12 | 43 cells | 1.2% (inactive)
72 | Cc1cc2occ(CC(=O)NNC(=O)c3ccccc3F)c2cc1C | 58 cells | 0.7% (inactive)
73 | Cc1nc2ccc(C(=O)N/N=C/c3ccc(O)cc3)cc2[nH]1 | 50 cells | -0.6% (inactive)
74 | CCOc1c(N2CCCCC2)c(=O)c1=O | 32 cells | 2.2% (inactive)
75 | O=C(N/N=C/c1ccccn1)c1cccc(NC(=O)c2ccc(Cl)cc2)c1 | 56 cells | 2.8% (inactive)
76 | Cc1ccc(-n2c(SCC(=O)NCc3ccc4c(c3)OCO4)nnc2-c2cccnc2)c(C)c1 | 50 cells | -0.8% (inactive)
77 | Cc1cccc(NC(=O)C2CCCN(C(=O)NCc3ccccc3)C2)c1C (centres undefined) | 37 cells | 0.3% (inactive)
78 | CN1CCN(c2nc(Nc3ccc(O)cc3)nc3ccccc23)CC1 | 47 cells | 0.5% (inactive)
79 | COCCNC(=S)N/N=C/c1c(C)[nH]c2ccccc12 | 45 cells | 1.2% (inactive)
80 | O=C(C(c1ccccc1)c1ccccc1)N1CCN(CC(O)COc2ccccc2)CC1 (centres undefined) | 88 cells | 0.6% (inactive)
81 | Cc1ccc(C(=O)N/C(=C\c2cn(S(=O)(=O)N(C)C)c3ccccc23)C(=O)N2CCCC2)cc1 | 61 cells | 1.6% (inactive)
82 | O=C(c1cc(Cl)cc(Cl)c1)N1CCC(=O)N(C(COCc2ccccc2)Cc2ccccc2)CC1 (centres undefined) | 76 cells | 8.8% (inactive)
